Bioassay records deposited in PubChem by several laboratories.
CRFR2-BP antag: blocks CRF-induced signaling of the CRF-BP/CRF-R2 complex; AID 588475; HEK293 CRF-R2/CRF-BP, CRF-induced calcium fluorescence; 350,000 compounds, 0.59% hits; inhibition, % at 11.8 µM;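 active means inhibition of the ligand-induced calcium signal above about 50% at the single tested concentration, limit read from the data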
NOD2 RIPK2 PPI: blocks binding of human NOD2 to RIPK2; O43353; 360,000 compounds, 0.38% hits; inhibition, % at 4.98 µM; CHO BLA complementation NOD2-RIPK2, CCF4 ratio; in the data active means inhibition above about 21%;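 further: 0% = vehicle only and 100% = reference blocker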
ABHD5 PLIN5 PPI: ABHD5-PLIN5 protein interaction inhibition; Split G. princeps luciferase complementation, luminescence, 4 h; inhibition, % at 4 µM; 360,000 compounds, 0.78% hits; AID 602281;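 active means inhibition above the mean inhibition across every tested compound plus 3 SD, cut at about 22% in these data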;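 further: 0% = DMSO only wells and the 100% control is not disclosed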
TLR4-MyD88 BLA: blocks binding of human TLR4 to MyD88; inhibition, % at 8.4 µM; AID 861; HeLa CL3-4 TLR4/MyD88 BLA complementation, FRET ratio; 200,000 compounds, 0.18% hits; in the data active means inhibition above about 25%;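 further: 0% = vehicle and 100% = reference inhibitor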
m5-HT2A agonist: activates the mouse 5-HT2A serotonin receptor; 360,000 compounds, 0.66% hits; CHO-K1 mHTR2A beta-arrestin complementation, luminescence; percent of 30 µM serotonin response; activation, % at 7.6 µM; AID 624169;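 active means activation above a run cutoff, the mean activation of all tested compounds plus 3 SD, cut at about 14% in these data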;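 further: 0% = plate median of compound wells and 100% = 30 µM serotonin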
TLR9-MyD88 block: blocks human TLR9 binding to MyD88; CHO BLA complementation TLR9-MyD88, CCF4 FRET ratio; inhibition, % at 4.98 µM; 340,000 compounds, 0.21% hits;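 active means inhibition above the mean over all tested compounds plus 3 SD, cut at about 21% in these data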;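 further: 0% = DMSO only wells and 100% = clavulanate BLA inhibitor control wells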
TLR9-MyD88 conf: confirmation of human TLR9-MyD88 binding inhibitors. inhibition, % at 4.98 µM. CHO TLR9/MyD88 BLA complementation, CCF4 FRET ratio. AID 540250. 680 compounds, 51% hits. shares compounds with TLR9-MyD88 block;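 active means mean inhibition across three repeats above about 21% taken from the earlier screen, limit read from the data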;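 further: blue over green emission ratio reports constitutive TLR9 MyD88 association via BLA complementation; 0% = DMSO vehicle wells and 100% = clavulanate BLA inhibitor wells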
BLA counter-1: counter-screen for TLR9-MyD88 inhibitors: non-selective beta-lactamase inhibitors; shares compounds with TLR9-MyD88 block; CHO-BLA cells, CCF4 FRET ratio, BLA reporter; inhibition, % at 4.98 µM; 680 compounds, 7% hits;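 active means mean inhibition above a 50% cutoff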;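 further: counterscreen of TLR9-MyD88 hits on CMV-driven BLA in CHO-K1 cells; 0% = DMSO alone and 100% = clavulanate blocking BLA; higher means less blue over green ratio so more BLA blockade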
TLR9 CHO tox: counter-screen for TLR9-MyD88 inhibitors: cytotoxicity in CHO cells. shares compounds with TLR9-MyD88 block. 680 compounds, 39% hits. AID 588336. luminescence. inhibition, % at 4.98 µM; in the data active means inhibition above about 11%
ABHD5-PLIN5 conf: ABHD5-PLIN5 interaction inhibition, confirmed. inhibition, % at 4 µM. 2,200 compounds, 67% hits. shares compounds with ABHD5 PLIN5 PPI. biochemical ABHD5-PLIN5 interaction, luminescence; in the data active means inhibition above about 23%;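 further: 0% = DMSO vehicle wells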
HNF4 split-luc: counter-screen for ABHD5-PLIN5 inhibitors: HNF4 split-luciferase; HNF4 dimerization, luminescence, biochemical; shares compounds with ABHD5 PLIN5 PPI; 2,200 compounds, 77% hits; inhibition, % at 4 µM; AID 651674;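 active means mean inhibition across replicate wells exceeding the computed hit threshold, cut at about 13% in these data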;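 further: light from luciferase halves that rejoin when HNF4 fusion proteins dimerize; 0% = DMSO only wells and the 100% control is not given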
Target sequence (P41235 whole entry, looked up, the tested form may be a part): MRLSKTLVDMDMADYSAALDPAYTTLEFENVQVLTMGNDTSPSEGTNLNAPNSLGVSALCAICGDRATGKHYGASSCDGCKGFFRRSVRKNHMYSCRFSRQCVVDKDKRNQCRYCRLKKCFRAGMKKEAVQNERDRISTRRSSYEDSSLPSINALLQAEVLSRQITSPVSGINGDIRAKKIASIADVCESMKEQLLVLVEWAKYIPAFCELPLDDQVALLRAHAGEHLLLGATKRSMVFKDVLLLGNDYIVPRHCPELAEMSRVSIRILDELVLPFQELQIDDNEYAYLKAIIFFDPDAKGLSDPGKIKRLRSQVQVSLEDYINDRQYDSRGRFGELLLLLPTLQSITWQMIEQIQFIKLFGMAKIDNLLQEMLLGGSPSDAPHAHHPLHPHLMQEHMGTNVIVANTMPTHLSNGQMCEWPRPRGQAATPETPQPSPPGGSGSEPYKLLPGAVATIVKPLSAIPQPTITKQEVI
NOD2-RIPK2 conf: confirmation of human NOD2-RIPK2 interaction inhibitors | shares compounds with NOD2 RIPK2 PPI | CHO cells, NOD2-RIPK2 BLA complementation, CCF4 FRET | inhibition, % at 4.98 µM | 1,200 compounds, 70% hits;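 active means mean inhibition across replicates above a set limit taken from the earlier primary screen, cut at about 21% in these data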;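 further: 0% = DMSO-only wells and the high end = clavulanate BLA-blocked wells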
BLA counter-2: counter-screen for NOD2-RIPK2 interaction inhibitors: BLA reporter; shares compounds with NOD2 RIPK2 PPI; CHO BLA reporter, CCF4 FRET ratio, counterscreen; inhibition, % at 4.98 µM; 1,200 compounds, 57% hits; AID 624371;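 active means mean inhibition above the low-control mean inhibition plus three low-control SD, cut at about 11% in these data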;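 further: 0% = DMSO only wells and 100% = clavulanate high control wells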
* = called active by the depositor; · = no result given. This is a sample that favours compounds with a hit; in the whole collection about 2.4% have one here.

SMILES	CRFR2-BP antag	NOD2 RIPK2 PPI	ABHD5 PLIN5 PPI	TLR4-MyD88 BLA	m5-HT2A agonist	TLR9-MyD88 block	TLR9-MyD88 conf	BLA counter-1	TLR9 CHO tox	ABHD5-PLIN5 conf	HNF4 split-luc	NOD2-RIPK2 conf	BLA counter-2
CCN(CC)c1ccc(/C=C2/SC(=O)N(C(C)C)C2=O)o1	-14	65*	93*	7	-2	31*	8	4	61*	73*	109*	27*	15*
Cc1ccc(-c2nc(=S)c3c(n2Cc2ccco2)CCCC3)cc1	-17	-9	13	8	-2	-4	·	·	·	·	·	·	·
COc1cc(/C=C2\CCC/C(=C\c3ccc(O)c(OC)c3)C2=O)ccc1O	-2	4	10	·	-5	-2	·	·	·	·	·	·	·
COc1ccc(C2=Nc3ccccc3NC(=O)C2N(C(=O)c2ccnc3ccccc23)c2ccccc2)cc1 (stereo not drawn)	·	5	0	·	-2	·	·	·	·	·	·	·	·
COc1ccc(-n2nnnc2C(C2CC2)N2CCN(C/C=C/c3ccccc3)CC2)cc1 (stereo not drawn)	·	3	4	·	10	·	·	·	·	·	·	·	·
C[C@H]1COc2cc(N(C)CCO)ccc2S(=O)(=O)N1	·	7	1	·	2	·	·	·	·	·	·	·	·
CCN(CC)c1ccc(/C=C/C(=O)C2C(=O)C=C(C)OC2=O)cc1 (stereo not drawn)	-476	23*	2	18	2	21*	36*	38	11*	·	·	28*	47*
CCCNC(=O)c1nnsc1S(=O)c1ccc(Cl)cc1 (stereo not drawn)	32	80*	75*	9	-6	48*	49*	4	100*	96*	108*	85*	25*
O=C(Sc1cccc2cccnc12)c1ccccc1Br	·	39*	-24	·	-11	24*	22*	15	98*	·	·	41*	17*
COc1cc(Cc2nc3ccccc3n2C(C)c2nc3ccccc3[nH]2)cc(OC)c1 (stereo not drawn)	·	-4	0	·	-1	·	·	·	·	·	·	·	·
Fc1ccccc1N1CCN(Cc2cc(-c3ccccc3)on2)CC1	24	8	-6	·	-6	21*	1	3	4	·	·	·	·
COc1ccc(/C=C/C(=O)Oc2ccc(C)c(C)c2)cc1OC	-13	-3	-8	-4	1	-5	·	·	·	·	·	·	·
O=C(Nc1ccccc1)C1=C(c2ccccc2)S(=O)(=O)CCS1(=O)=O	-43	50*	88*	11	-7	22*	19	1	97*	100*	108*	60*	12*
COc1cc(F)ccc1-c1csc(C(C)(O)c2ccc(F)c(F)c2)n1 (stereo not drawn)	·	3	-3	·	5	·	·	·	·	·	·	·	·
COc1ccc(C2=CC(c3ccc(OC)c(OC)c3)n3nnnc3N2)c(OC)c1 (stereo not drawn)	-1	44*	4	4	6	39*	21*	26	8	·	·	3	7
Cc1ccc(/C=C/C(=O)Nc2ccc(Oc3ccccc3)cc2)o1	-10	5	24*	-4	-2	7	·	·	·	10	39*	·	·
